From article PMC6925144, “A prospective compound screening contest identified broader inhibitors for Sirtuin 1” (Scientific Reports, 2019)
The full ranking holds about 3,200 compounds; the median of “TSA(without NAD+) / Primary screening (TSA) / delta Tm (K)” is about -0.07, and the highest 2% start at about 0.37. The entries come from a sample that favours the highest values as a whole.

target: NAD-dependent deacetylase Sirtuin 1 (human, UniProt Q96EB6); assay: primary screen, delta tm; parameters: single well (n = 1); details: 10 µM
Description: A total of 3,192 compounds extracted from the proposed lists were first screened by thermal shift assay (TSA), which determined a melting temperature shift (ΔTm) of Sirtuin 1 upon the addition of a test compound at a concentration of 10 µM (n = 1) with primary hit criteria of ΔTm > 0.45 K or ΔTm < −1.5 K. Primary hits (48 compounds) were retested in the same assay at three concentrations (5, 10, 20 µM, n = 4) for hit confirmation and for dose-dependency check. Secondary hits (41 compounds) were checked their selectivity for Sirtuin 1 based on counterscreening on unrelated protein targets (bovine carbonic anhydrase (CA) and recombinant SH2 domain of hABL1 kinase (ABL1)) at three different concentrations (5, 10, 20 µM, n = 4), which yielded 38 hit compounds, hereafter referred to as TSA hits. The TSA screening above was conducted in the absence of NAD+.

NAD-dependent deacetylase Sirtuin 1, sequence (Q96EB6 2-747 limits assumed): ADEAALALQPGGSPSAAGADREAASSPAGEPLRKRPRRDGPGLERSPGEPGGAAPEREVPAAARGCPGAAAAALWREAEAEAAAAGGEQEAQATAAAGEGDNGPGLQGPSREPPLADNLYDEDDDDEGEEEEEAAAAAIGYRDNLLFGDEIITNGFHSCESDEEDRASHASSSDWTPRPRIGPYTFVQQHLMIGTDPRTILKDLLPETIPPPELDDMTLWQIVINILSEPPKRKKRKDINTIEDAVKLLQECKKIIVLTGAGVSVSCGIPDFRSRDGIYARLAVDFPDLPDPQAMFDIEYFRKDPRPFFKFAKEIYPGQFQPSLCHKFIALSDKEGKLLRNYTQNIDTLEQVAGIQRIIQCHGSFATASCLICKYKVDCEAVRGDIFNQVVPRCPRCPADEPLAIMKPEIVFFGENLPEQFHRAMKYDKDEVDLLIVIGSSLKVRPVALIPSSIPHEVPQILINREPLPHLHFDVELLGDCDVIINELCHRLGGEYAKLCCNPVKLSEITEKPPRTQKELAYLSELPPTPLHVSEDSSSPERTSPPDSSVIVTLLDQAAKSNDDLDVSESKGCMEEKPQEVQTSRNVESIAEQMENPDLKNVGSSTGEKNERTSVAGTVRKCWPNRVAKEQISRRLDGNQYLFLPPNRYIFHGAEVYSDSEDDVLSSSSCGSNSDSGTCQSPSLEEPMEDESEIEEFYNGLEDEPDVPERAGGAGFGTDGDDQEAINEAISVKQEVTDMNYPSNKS

| Structure (SMILES) | TSA(without NAD+) / Primary screening (TSA) / delta Tm (K) |
| --- | --- |
| COc1ccc(C(N)=O)cc1NC(=O)c1nc2nc(C)cc(C)n2n1 | -0.15 |
| COc1ccc(NC(=O)c2ccccc2NC(=O)COC(=O)C23CC4CC(CC(O)(C4)C2)C3)cc1 | 0.19 |
| CC(C)(C)c1ccccc1NC(=O)c1ccc(S(=O)(=O)N2CCCC2)cc1 | -0.07 |
| COc1ccc(Br)cc1/C=C1/COc2ccccc2C1=O | -0.03 |
| COc1ccc(C(=O)C2=C(O)C(=O)N(CCCN3CCOCC3)C2c2ccc(OC)cc2)cc1 (stereo not drawn) | -0.13 |
| Cc1ccc(N(C)S(=O)(=O)c2cccc(C(=O)Nc3cccc(C(=O)NC4CC4)c3)c2)cc1 | 0.06 |
| CC1Cc2ccccc2N1c1ncnc2ccsc12 (stereo not drawn) | 0.07 |
| NC(=O)c1ccc(OCC(=O)NC(=O)NCc2cccs2)cc1 | 0.03 |
| c1nc(N2CCNCC2)c2sccc2n1 | -0.08 |
| NC(=O)c1cc2c(ccc3ccccc32)o/c1=N\c1ccc(Br)cc1 | -0.32 |
| Cc1ccc(N(C)S(=O)(=O)c2cccc(C(=O)Nc3ccc(Br)c(C)c3)c2)cc1 | 0.48 |
| O=C(NCc1cccc(NC(=O)C2CC2)c1)c1ccc(C(=O)c2ccccc2)cc1 | -0.11 |
| Cc1ccc2c(CC(=O)Nc3ccccc3Cc3ccccc3)coc2c1 | 0.07 |
| NC(=O)C1CCN(c2nc(CSc3ccccc3)nc3sc4c(c23)CCCC4)CC1 | 1.78 |
| Cn1c2ccccc2c2cc(S(=O)(=O)NCc3cccc(NC(=O)C4CC4)c3)ccc21 | -0.03 |
| COc1ccc(N(C)S(=O)(=O)c2cccc(C(=O)Nc3ccc(-n4cnnn4)cc3)c2)cc1 | 0.59 |
| CC1(C)C(=O)Nc2ccccc2N1C(=O)CNc1cccc2c1CCCC2 | -0.24 |
| CS(=O)(=O)c1cccc(C(=O)N(Cc2ccccc2)c2ccccc2)c1 | -0.13 |
| COc1ccc(NC(=O)c2cccc(S(=O)(=O)N(C)c3ccc(OC)cc3)c2)cc1 | 0.03 |
| O=C(C1=C(O)C(=O)N(CCCN2CCOCC2)C1c1ccco1)c1ccc(F)cc1 (stereo not drawn) | -0.08 |
| CC(=O)N1N=C(c2ccccc2)CC1c1ccc(Br)cc1 (stereo not drawn) | -0.02 |
| COc1ccc(C(=O)C2=C(O)C(=O)N(CCCN3CCOCC3)C2c2ccco2)cc1Cl (stereo not drawn) | 0.02 |
| CC(NC(=O)CNC(=O)CNC(=O)c1cccs1)c1ccccn1 (stereo not drawn) | -0.23 |
| Cc1sc2nc(CSc3ccccc3)nc(N3CCCC(C(N)=O)C3)c2c1C (stereo not drawn) | -0.12 |
| COc1ccc(N(C)S(=O)(=O)c2cccc(C(=O)Nc3sc4c(c3C(N)=O)CCC(C)C4)c2)cc1 (stereo not drawn) | 0.08 |

| Structure (SMILES) | TSA(without NAD+) / Primary screening (TSA) / delta Tm (K) |
| --- | --- |
| NS(=O)(=O)c1ccc(C(=O)Nc2ccc3c(c2)-c2ccccc2C3)cc1 | 0.23 |
| Cc1ccc2c(c1)c(=O)n(C)c1nnc(CN3CCc4ccccc4C3)n21 | -0.32 |
| Cc1nc(-c2ccccn2)[nH]c(=O)c1CC(=O)NCc1cccc(Oc2ccccc2)c1 | 0.09 |
| CN(c1cccc(Cl)c1)S(=O)(=O)c1cccc(C(=O)Nc2cc(C(N)=O)cc(C(N)=O)c2)c1 | 0.15 |
| Cc1nc2cc(C(=O)Nc3ccc(NC(=O)N4CCCCCC4)cc3)ccc2n1C | -0.04 |
| Cc1nc(-c2ccc(CCNC(=O)c3ccc(NC(=O)c4cccs4)cc3)s2)cs1 | 0.63 |
| NC(=O)c1ccc(COC(=O)c2cc3c(ccc4ccccc43)[nH]2)cc1 | 0.05 |
| CN(Cc1ccccc1)C(=O)NCC1CCN(c2ccncc2)CC1 | -0.02 |
| NC(=S)c1ccc(C(=O)NCc2ccnc(OCC(F)(F)F)c2)cc1 | -0.18 |
| CCC(N)COC (stereo not drawn) | -0.18 |
| Cc1sc2ncnc(N3CCC(C(N)=O)CC3)c2c1C | -0.11 |
| COCCNc1nnc(SCc2cc(=O)oc3c(C)c(O)ccc23)s1 | -0.74 |
| Cc1ccc(N(C)S(=O)(=O)c2cccc(C(=O)NCCc3c[nH]c4ccccc34)c2)cc1 | 0.23 |
| COc1ccccc1NC(=O)c1ccc(NC(=O)COC(=O)C23CC4CC(CC(C4)C2)C3)cc1 | 0.42 |
| COc1ccc2[nH]cc(C3CCN(C(=O)c4coc(C)c4)CC3)c2c1 | -0.03 |
| Cc1ccc(N(C)S(=O)(=O)c2cccc(C(=O)Nc3ccccc3C(F)(F)F)c2)cc1 | -0.13 |
| NC(=O)C1CCN(c2nc(-c3cccnc3)nc3sc4c(c23)CCCC4)CC1 | 0.33 |
| Cc1cc(CSc2nc3ccccc3[nH]2)no1 | 0.07 |
| COc1cccc(NC(=S)Nc2cccc(S(=O)(=O)N(C)c3ccccc3)c2)c1 | -0.03 |
| O=c1onc(-c2cnccn2)n1Cc1nc2cc([N+](=O)[O-])ccc2o1 | -0.12 |
| COc1cc(/C=N/NC(=O)c2cc3c(s2)CCCC3)ccc1OCC(=O)Nc1ccc(C)cc1 | -0.22 |
| Cc1c(CCC#N)c(Cl)n2c(nc3ccccc32)c1C#N | -0.04 |
| NCC(N)C1CCC1 (stereo not drawn) | -0.31 |
| Cc1ccc(C(C)(C)C)cc1S(=O)(=O)Nc1cccc(C(=O)NNC(=O)c2cccc(S(=O)(=O)Nc3cccc(C(F)(F)F)c3)c2)c1 | 1.22 |
| NC(=O)Cn1cnc2c(cnn2-c2ccccc2)c1=O | -0.08 |

| Structure (SMILES) | TSA(without NAD+) / Primary screening (TSA) / delta Tm (K) |
| --- | --- |
| C=CCOc1cccc(C2C(C(=O)c3ccco3)=C(O)C(=O)N2CCCN2CCOCC2)c1 (stereo not drawn) | -0.08 |
| COc1ccc(C(=O)C2=C(O)C(=O)N(CCCN3CCOCC3)C2c2ccccc2)cc1C (stereo not drawn) | 0.06 |
| COc1ccc(N(C)S(=O)(=O)c2cccc(C(=O)Nc3ccc(OC)c(OC)c3)c2)cc1 | -0.31 |
| Cc1ccc(S(=O)(=O)N2CCN(C(=O)CSc3nnc(NCc4ccco4)s3)CC2)cc1 | 0.16 |
| Cc1ccc(C23CC4CC(CC(C(=O)OCC(=O)Nc5ccc(S(N)(=O)=O)cc5)(C4)C2)C3)cc1 | 0.32 |
| NC(=O)c1cccc(NC(=O)c2cc3c(s2)-c2ccccc2CC3)c1 | 1.03 |
| O=C(CCc1ccc2c(c1)OCO2)N1CCc2[nH]c3ccccc3c2C1 | -0.15 |
| CC(C)(CNc1ncnc2ccsc12)C(N)=O | -0.02 |
| COc1ccc(N(C)S(=O)(=O)c2cccc(C(=O)Nc3cccc4ccccc34)c2)cc1 | -0.13 |
| Cc1ccccc1N1C(=O)c2ccc(C(=O)OCC(N)=O)cc2C1=O | -0.08 |
| NC(=O)C1CCN(c2ncnc3c2c(-c2ccccc2)cn3-c2cccc(C(F)(F)F)c2)CC1 | -0.07 |
| CN(c1cccc(Cl)c1)S(=O)(=O)c1cccc(C(=O)Nc2ccc(C(N)=O)cc2)c1 | 0.08 |
| Cn1cc(C(=O)Nc2cccc(C3(C)NC(=O)NC3=O)c2)c2ccccc21 (stereo not drawn) | -0.14 |
| O=S1(=O)CCC(N2CCN(c3ncnc4c3oc3ccccc34)CC2)C1 (stereo not drawn) | -0.11 |
| CC(Nc1cccc(C(N)=O)c1)C1CN(Cc2ccccc2)CCO1 (stereo not drawn) | -0.18 |
| CC(NC(=O)COC(=O)CCCN1C(=O)c2cccc3cccc(c23)C1=O)C12CC3CC(CC(C3)C1)C2 (stereo not drawn) | -0.34 |
| O=C1/C(=C/c2ccccc2)Oc2cc(O)ccc21 | 0.08 |
| Cc1nc(N2CCC(C(N)=O)CC2)c2c3c(sc2n1)CCCCC3 | 0.78 |
| CC(C)Oc1ccc(C(=O)C2=C(O)C(=O)N(CCCN3CCOCC3)C2c2ccncc2)cc1 (stereo not drawn) | -0.07 |
| O=C1/C(=C\c2cc(Br)cc(Br)c2O)CC/C1=C\c1cc(Br)cc(Br)c1O | 0.55 |
| O=c1c2ccccc2ncn1CC(O)c1ccccc1Cl (stereo not drawn) | -0.17 |
| Cc1ccc(N(C)S(=O)(=O)c2cccc(C(=O)Nc3ccc4c(c3)C(=O)N(C)C4=O)c2)cc1 | 0.45 |
| Cc1sc2nc(-c3cccs3)nc(N3CCC(C(N)=O)CC3)c2c1C | 0.58 |
| O=C(COc1ccccc1C(=O)Nc1ccc(S(=O)(=O)Nc2nccs2)cc1)Nc1cccc(C(F)(F)F)c1 | 0.98 |
| NC(=O)COC(=O)c1ccc(OCC(=O)Nc2cccc(C(F)(F)F)c2)cc1 | -0.02 |

| Structure (SMILES) | TSA(without NAD+) / Primary screening (TSA) / delta Tm (K) |
| --- | --- |
| CCOc1ccc(C2C(C(=O)c3ccco3)=C(O)C(=O)N2CCCN2CCOCC2)cc1 (stereo not drawn) | -0.13 |
| COc1ccc(N(C)S(=O)(=O)c2cccc(C(=O)Nc3ccc4c(C)cc(=O)oc4c3)c2)cc1 | -0.13 |
| Cn1ncc2c(=O)n(CC(=O)N3CCCc4c(C(N)=O)cccc43)cnc21 | -0.18 |
| Cc1noc(CN2CCN(c3ncnc4c3oc3ccccc34)CC2)n1 | -0.33 |
| COc1ccc(CNC(=S)NC2CCCCC2)cc1OC | -0.23 |
| CCCCCCCCNC(=O)/C(C#N)=C/c1c[nH]c2ccccc12 | 0.58 |
| Cc1ccc(N(C)S(=O)(=O)c2cccc(C(=O)Nc3cccc(C#N)c3)c2)cc1 | 0.43 |
| CS(=O)(=O)c1ccc(NC(=O)c2ccccc2SCC(=O)NC23CC4CC(CC(C4)C2)C3)cc1 | -0.03 |
| CN(c1ccccc1)S(=O)(=O)c1cccc(NC(=O)CCc2c[nH]c3ccccc23)c1 | 0.38 |
| CN(Cc1nc2ccccc2s1)C(=O)CSc1nnc(CC2CCS(=O)(=O)C2)o1 (stereo not drawn) | -0.13 |
| O=C1NC(=S)NC(=O)C1=NNc1c(F)cccc1F | -0.08 |
| O=C(Nc1ccc(Oc2ncccn2)cc1)c1ccc(S(=O)(=O)Nc2ccc(F)cc2)cc1 | -0.11 |
| Cc1cc(C)c(NC(=O)CN(C)C(=O)CNC(=O)C(C)(C)C)c(C)c1 | 0.02 |
| COc1ccccc1NS(=O)(=O)c1ccc(NC(=O)CNC(=O)C23CC4CC(CC(C4)C2)C3)cc1 | 0.03 |
| O=C(CSc1nnnn1-c1ccc(O)cc1)N1N=C(c2ccc3ccccc3c2)CC1c1ccccc1 (stereo not drawn) | 0.49 |
| O=C(CCc1c[nH]c2ccccc12)Nc1nnc(-c2ccccc2)o1 | 0.52 |
| N#Cc1ccccc1Sc1ccccc1C(=O)Nc1ccc(-c2cn3cccnc3n2)cc1 | -0.14 |
| O=C(C1=C(O)C(=O)N(CCCN2CCOCC2)C1c1ccco1)c1ccco1 (stereo not drawn) | -0.22 |
| CCOc1ccc(Oc2ccc(NC(=O)CNC(=O)CC34CC5CC(CC(C5)C3)C4)cc2)cc1 | 0.38 |
| CC(OC(=O)c1cccc(S(=O)(=O)Nc2ccc(F)cc2)c1)c1nc2ccccc2c(=O)[nH]1 (stereo not drawn) | 0.02 |
| NCCOCC(=O)O | -0.23 |
| O=C(CCc1c[nH]c2ccccc12)NCCc1ccco1 | -0.05 |
| O=C(NC(=S)Nc1ccc(-c2nc3ccccc3[nH]2)cc1)C12CC3CC(CC(C3)C1)C2 | 0.58 |
| N#CC(C(=O)c1ccc(NS(=O)(=O)c2ccccc2)cc1)c1nc(-c2ccccn2)cs1 (stereo not drawn) | 0.46 |
